Drawing on patent US20060069055, “Delivery of polynucleotides” (published 2006), this text covers IC50 for one sequence.

The assay deals with NF-kB p65/p50 heterodimer (Homo sapiens, UniProt Q04206;P19838 Q04206:1-551,P19838:1-433). In words: EMSA; competition against labelled probe 113/114. The settings on record: protein: extract; tags: nuclear extract of LPS-stimulated THP-1 cells; dsDNA, one strand shown; PS at the 4 most 3' linkages of both strands. The source says:
The EMSA assay was employed to characterize oligonucleotide decoys for the NF-κB transcription factor. […] Using the above modified oligonucleotides to compete for binding for the above-mentioned NF-κB family members, it was possible to compare the binding affinity of these oligonucleotides against the high affinity radiolabeled probe and each other. This assay has also enabled the design of a decoy which selectively binds particular members of the NF-κB family. By using increasing concentrations of various oligonucleotides, it was observed that, by deleting or changing targeted residues in the binding site, it was possible to specifically decrease the binding of the decoy molecule to p50/p50 homodimers, while retaining the affinity for p65/p50 and cRel/p50 heterodimers.
The NF-κB gel shift assays (EMSA) were performed as follows. A double-stranded oligonucleotide containing a consensus NF-κB binding site (5′ […].GGC 3′) (SEQ ID NO: 26) was end-labeled with γ³²P-ATP using T4 Polynucleotide Kinase (Promega). […] The dried gels were imaged and quantitated using a Typhoon 8600 Phosphorlmager (Amersham) and ImageQuant software. […]
In general terms: A gel shift assay detects complexes by their altered migration in electrophoresis.

Sequence of NF-kB p65/p50 heterodimer (Q04206 whole entry, chain 1 of 2): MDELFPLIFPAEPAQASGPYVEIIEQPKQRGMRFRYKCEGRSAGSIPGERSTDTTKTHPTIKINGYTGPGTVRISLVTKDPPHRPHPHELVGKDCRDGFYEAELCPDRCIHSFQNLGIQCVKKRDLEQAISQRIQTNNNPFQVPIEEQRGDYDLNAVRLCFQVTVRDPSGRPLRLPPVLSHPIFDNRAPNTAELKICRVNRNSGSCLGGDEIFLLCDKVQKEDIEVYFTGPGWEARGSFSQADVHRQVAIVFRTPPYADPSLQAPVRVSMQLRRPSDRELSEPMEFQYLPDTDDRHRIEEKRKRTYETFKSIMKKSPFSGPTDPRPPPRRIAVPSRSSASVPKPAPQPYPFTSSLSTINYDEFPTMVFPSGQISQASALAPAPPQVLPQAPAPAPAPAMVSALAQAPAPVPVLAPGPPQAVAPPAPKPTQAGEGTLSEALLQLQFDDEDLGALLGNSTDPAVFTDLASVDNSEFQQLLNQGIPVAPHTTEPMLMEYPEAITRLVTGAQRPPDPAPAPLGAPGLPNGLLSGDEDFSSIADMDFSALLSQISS
Sequence of NF-kB p65/p50 heterodimer (P19838 1-433, chain 2 of 2): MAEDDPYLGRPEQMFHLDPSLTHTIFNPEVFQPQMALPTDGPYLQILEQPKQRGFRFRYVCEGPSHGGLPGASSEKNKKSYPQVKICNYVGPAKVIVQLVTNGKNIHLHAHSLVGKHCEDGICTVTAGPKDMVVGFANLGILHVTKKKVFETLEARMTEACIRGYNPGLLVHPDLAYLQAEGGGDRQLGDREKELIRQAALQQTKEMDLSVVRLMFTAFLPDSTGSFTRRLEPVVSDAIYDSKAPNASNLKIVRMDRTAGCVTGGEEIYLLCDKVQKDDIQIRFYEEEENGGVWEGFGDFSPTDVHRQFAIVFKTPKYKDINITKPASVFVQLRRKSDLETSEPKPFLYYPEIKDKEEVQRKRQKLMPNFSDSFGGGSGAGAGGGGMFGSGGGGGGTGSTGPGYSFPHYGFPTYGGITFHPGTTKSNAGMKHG

With AGTTGAGGACTTTCCAGGC, the IC50 came to 85 fold molar excess.
